Screens as filed in PubChem.
LmPK inhibitor – qHTS Assay for Inhibitors of Leishmania Mexicana Pyruvate Kinase (LmPK); Potency, µM (doses to about 57.5 µM), for inactives: at the top dose activity change, negative = inhibition, hits mostly inhibitors; Q27686; purified LmPK, Kinase-Glo ATP luminescence, 1 h; 290,000 compounds, 0.37% hits; AID 1721, 2009
Target sequence (Q27686 whole entry, looked up): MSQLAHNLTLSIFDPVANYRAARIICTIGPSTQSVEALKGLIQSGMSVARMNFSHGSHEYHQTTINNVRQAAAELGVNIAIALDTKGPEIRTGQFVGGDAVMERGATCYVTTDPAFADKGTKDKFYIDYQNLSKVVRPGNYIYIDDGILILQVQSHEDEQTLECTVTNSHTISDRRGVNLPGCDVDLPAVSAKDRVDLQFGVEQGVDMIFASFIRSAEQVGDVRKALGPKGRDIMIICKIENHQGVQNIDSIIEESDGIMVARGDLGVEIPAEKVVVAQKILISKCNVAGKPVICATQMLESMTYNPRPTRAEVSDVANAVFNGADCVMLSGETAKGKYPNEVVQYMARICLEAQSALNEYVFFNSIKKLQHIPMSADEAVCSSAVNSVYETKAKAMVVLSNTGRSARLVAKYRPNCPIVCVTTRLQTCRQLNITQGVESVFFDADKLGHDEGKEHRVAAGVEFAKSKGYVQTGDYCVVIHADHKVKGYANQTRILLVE
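ATP generated from ADP (0.1 mM) and PEP (0.5 mM) by 0.1 nM LmPK over 1 h at room temperature (pH 7.2 imidazole buffer) was detected by coupled luciferase luminescence. Values were normalized to uninhibited and no-enzyme wells.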
Sm TGR block – qHTS Assay for the Inhibitors of Schistosoma Mansoni Peroxiredoxins | 360,000 compounds, 3% hits | purified TGR, DTNB reduction, TNB absorbance 405 nm | AID 485364, 2010 | Potency, µM (highest dose often 114 µM), for the others: top-dose activity change, negative = inhibition, hits mostly inhibitors | Schistosoma mansoni thioredoxin glutathione reductase (TGR), Q962Y6; also: nearly all actives have a fitted effect of over 60% in size
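Kinetic colorimetric format: TGR-catalysed, NADPH-driven DTNB reduction monitored via TNB absorbance. Enzyme dispensed at 20 nM; compound exposure 15 min at room temperature before reaction start.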
AMA1-RON2 inh – qHTS for Inhibitors of AMA1-RON; Towards Development of Antimalarial Drug Lead: Primary Screen; 360,000 compounds, 0.2% hits; Potency, µM (top dose mostly 58.2 µM), for the others: at the highest dose activity change, negative = inhibition, hits mostly inhibitors; AlphaScreen AMA1-biotinylated RON2 peptide binding;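 also: 0% = vehicle wells and -100% = peptide control; nearly all actives have a fitted effect of over 45% in size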
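AMA1 (3D7) with his tag at 25 nM final met compounds first, then biotinylated RON2 peptide at 25 nM; detection used donor plus acceptor beads, 10 µg/mL apiece, read by AlphaScreen after 30 min at room temperature.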
Tb PYK inh – qHTS of Trypanosoma Brucei Inhibitors; pyruvate kinase (Trypanosoma brucei), Q57TT1; TbPYK enzyme, Kinase-Glo Plus ATP luminescence, 45 min; Potency, µM (doses to about 76.8 µM), for the others: at the highest dose activity, negative = inhibition, actives largely listed as inhibitors; 410,000 compounds, 0.12% hits; AID 624173, 2012; also: nearly all actives have a fitted effect of over 50% in size
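Assay buffer: 50 mM TEA pH 7.2, 100 mM KCl, 10 mM MgCl2, 0.05% BSA, 0.01% Tween-20. Pyruvate kinase from T. brucei plus substrate met compound, then ADP (130 uM final). Luminescence was read post 45 min RT.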
RE007 growth inh – qHTS Assay for Inhibitors of the HIV-1 protein Vpr; AID 651644, 2012; Potency, µM (highest dose often 92.2 µM), without a hit: at the top dose activity change, negative = less growth, hits mostly inhibitors; S. pombe RE007 Vpr strain, BacTiter-Glo ATP luminescence, 24 h; 360,000 compounds, 0.21% hits; active = well fitted falling curve with a large enough effect; inconclusive = small, poorly fitted or top-dose-only effect; inactive = no such curve, though single readings can be large or run the other way; also: nearly all actives have a fitted effect of over 50% in size
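Fission yeast strain RE007, carrying one chromosomally integrated HIV-1 vpr copy, was seeded at OD 0.01 in PMG+AL medium with 23 nL pinned compound. After 24 h at 30 °C and 99% humidity, viability was read by BacTiter-Glo luminescence.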
Starred values were filed as active, the others as inactive; ? = inconclusive; nt = not tested or not shown; [ ] = dose if it differs, or a comment. An excerpt weighted towards active compounds, which were near 3.2% of everything screened. Unless noted, calls follow the shape of the dose curve; as a rule, active = well fitted curve in the direction sought with a large enough effect; inconclusive = small, poorly fitted or top-dose-only effect, or another doubt; inactive = no such curve, though single readings can be large; an effect the other way counts as inactive or inconclusive. Unless noted, % is scaled to controls: 0 for no effect and ±100 for the full control effect; potency is read from the fitted curve at half-maximal effect.

SMILES	LmPK inhibitor	Sm TGR block	AMA1-RON2 inh	Tb PYK inh	RE007 growth inh
CC(C)(C)C(=O)n1nc(-c2ccccc2)oc1=O	0%	32µM*	-3%	3%	-1%
S=c1[nH]nc(Cc2ccc(Cl)cc2)n1-c1ccc2c(c1)OCCO2	?	12%	76%	2.8µM*	2%
Brc1ccc2c(c1)C(OC1CN3CCC1CC3)c1ccccc1CS2 (centres undefined)	0%	89µM*	-3%	5%	14%
CCOc1ccc(OCC)c(NC(=O)C2C3C=CC(O3)C2C(=O)O)c1 (centres undefined)	nt	nt	-20%	-15%	-4%
O=C(O)c1ccc(N/N=C/c2ccc3nccnc3c2)cc1	16µM*	7%	4%	?	?
COc1ccc2cc(C3CC(c4ccco4)=NN3S(C)(=O)=O)c(Cl)nc2c1 (centres undefined)	0%	6.3µM*	-27%	-6%	1%
NC(=O)c1ccc(NC(=O)COC(=O)CCC(=O)c2ccc(Cl)cc2)cc1	-2%	50µM*	-4%	-24%	1%
CCOC(=O)C1=C(Cc2ccc(OC)cc2)C(=O)c2ccccc2C1=O	-17%	14µM*	?	?	-12%
COc1ccc(C(=O)c2cn(CC(=O)Nc3ccc4c(c3)OCCO4)c3ccc(OC)cc3c2=O)cc1	nt	5%	nt	-5%	nt
CCNc1ccc(Br)cc(C(=O)/C=C/c2ccc(Cl)cc2)c1=O	-2%	10µM*	-16%	-8%	?
Cc1ccc(S(=O)(=O)n2nc(OC(=O)c3c(F)cccc3Cl)cc2N)cc1	-2%	5%	-10%	?	-14%
Cc1ccc(/C=C/c2nc3ccccc3[nH]2)o1	16µM*	3.5µM*	2%	?	-30%
CC(C)N1C(=O)S/C(=C\c2ccc(-c3ccc(Cl)c(C(=O)O)c3)o2)C1=O	-4%	-35%	-13%	-16%	2%
COc1cc(/C=c2\s/c(=C(/C#N)C(=O)N3CCCC3)n(-c3ccccc3)c2=O)ccc1O	9%	18%[11.4 µM]	-1%	-9%	-20%
CCn1c(-c2ccc(-c3ccccc3)cc2)c[nH]c1=S	1%	9%	10%	-24%	7%
COCC(=O)N1CCC[C@@]2(CCN(C(c3ccccc3)c3ccccc3)C2)C1	nt	nt	nt	2%	nt
CC(C)(C)N1CSC(=S)N(Cc2ccccc2)C1	-8%	?	17%	0%	0%
COc1ccc(N(C(=O)COc2ccc(Br)cc2)S(=O)(=O)c2ccc(C)cc2)cc1	nt	-9%	nt	-5%	nt
Cc1ccc(C2C=C(c3ccccc3)Nc3nc(N4C(=O)CCC4=O)nn32)cc1 (centres undefined)	3%	22µM*	50%	-11%	3%
CCc1nnc(NS(=O)(=O)c2ccc(NC(=S)NC(=O)c3ccncc3)cc2)s1	-1%	20µM*	10%	3%	-8%
C/C=C\C=C\C(=O)N1CC2(CC(c3cccc(NC(=O)COc4ccc(Cl)cc4)c3)=NO2)C[C@H]1C(N)=O (some centres undefined)	7%	7.1µM*	2%	-21%	9%
COc1ccc2nc(N(CCN(C)C)C(=O)c3ccc4ncsc4c3)sc2c1	nt	nt	0%	-29%	-15%
O=C(COC(=O)/C=C/c1ccco1)NCc1ccccc1Cl	1%	18µM*	-13%	-1%	-1%
Cc1ccc(NC(=O)Cn2c(=O)n(-c3ccccc3)c(=O)c3ccc(C(=O)NCc4ccc5c(c4)OCO5)cc32)c(C)c1	nt	2%	nt	2%	nt
CC(NC(=O)/C(C#N)=C/c1ccc([N+](=O)[O-])o1)c1ccccc1 (centres undefined)	1%	1.3µM*	-11%	4%	5µM*
SMILES	LmPK inhibitor	Sm TGR block	AMA1-RON2 inh	Tb PYK inh	RE007 growth inh
CCCCn1c(=N)c(S(=O)(=O)c2ccc(Cl)cc2)cc2c(=O)n3cccc(C)c3nc21	nt	2%	nt	-2%	nt
COc1ccc(Cl)cc1NC(=O)Cn1c(=O)n2nc(-c3ccccc3)nc2c2ccccc21	nt	0%	nt	3%	nt
N#CC1=C(SCC(=O)NCc2ccccc2)NC(=O)CC1c1ccco1 (centres undefined)	14%	40µM*	-19%	?	-4%
Cc1ccccc1CN1C(=O)c2ccccc2S(=O)c2ccc(C(=O)NCc3ccccc3)cc21 (centres undefined)	nt	4%	nt	3%	nt
O=C(Cn1nc(-c2ccco2)ccc1=O)Nc1cc(C(F)(F)F)ccc1Cl	3%	50µM*	-1%	-12%	-3%
CNC(=O)c1cnc2sc(N3CCC(C)CC3)nn2c1=O	nt	6%	nt	-2%	nt
Cc1cc2ccccc2n1CCNC(=O)c1ccc(Br)o1	1%	13µM*	?	2%	18%
O=C1/C(=C/c2ccco2)Oc2c1ccc(O)c2CN1CCCCC1	0%	?	?	-8%	-10%
O=C(CSc1ncn[nH]1)CSc1ncn[nH]1	-8%	40µM*	15%	-14%	-14%
C=CCCCCCCCC(=O)OC	9%	50µM*	17%	-9%	14%
COc1ccc(C(Nc2cc(C)ccn2)c2ccc3ccc(C)nc3c2O)cc1 (centres undefined)	3%	0.4µM*	48%	-2%	-5%
CCOc1cc(-c2ccc(OC(=O)c3ccc(C)cc3)c(OC)c2)cc(=O)c2c(C)oc(C)c12	nt	-27%	nt	-8%	nt
O=C(OCC#CCSc1nnc(-c2cccc3ccccc23)s1)c1cccs1	nt	1%	nt	nt	nt
CN1C(=O)C(O)(CC(=O)/C=C/c2ccco2)c2cc(Br)ccc21 (centres undefined)	1%	18µM*	12%	-22%	5%
Cn1c(=O)c(NCCO)c2c3c(cccc31)C(=O)c1ccccc1-2	-18%	-4%	-23%	-2%	-3%
CCN(CC1CCCO1)C(=O)CCc1nnc(Cc2ccc3c(c2)OCO3)o1 (centres undefined)	8%	28µM*	10%	-6%	-6%
CCOC(=O)C1(CCOC)CCN(Cc2ccccc2-c2ccco2)CC1	2%	35µM*	-10%	-3%	-7%
CC1=C(/C=C/C(C)=C/C=C/C(C)=C/C(=O)O)C(C)(C)CCC1	-7%	35µM*	12%	-10%	-2%[18.4 µM]
COc1cc(CNc2ccc(N3CCCC3)cc2)cc(Cl)c1OC	-7%	nt	?	?	-14%
C=CCOc1cccc(C2C(C(=O)c3ccco3)=C(O)C(=O)N2CCN2CCOCC2)c1 (centres undefined)	-3%	25µM*	1%	-13%	4%
COc1ccc(NC(=S)Nc2ccc(S(=O)(=O)N3CCCCC3)cc2)cc1	nt	nt	18%	-17%	-10%
O=CNn1cnc2c(oc3nc(-c4ccccc4)cc(-c4ccco4)c32)c1=O	3%	40µM*	-12%	2%	3%
Cc1cccc(CSc2nc3c(c(-c4cccs4)c2C#N)CN(C)CC3)c1	3%	-29%	-8%	-2%	0%
Cc1[nH]n(-c2ccc([N+](=O)[O-])cc2)c(=O)c1C=NCCN1CCN(C(=O)C(C)C)CC1	14µM*	0%	54%	-10%	?
COc1ccccc1N1CCN(C(=O)CCn2cnc3onc(-c4ccc(F)cc4)c3c2=O)CC1	nt	3%	nt	1%	nt
